# Results as given in article PMC11447256.
# Tests used:
# [1] = target: Eukaryotic translation initiation factor 3 subunit B (UniProt P55884); assay: cross-linking mass spectrometry
# Histone H2A type 2-B = Histone H2A type 2-B (UniProt Q8IUE6); assay: cross-linking mass spectrometry
# [2] = target: Large ribosomal subunit protein eL6 (UniProt Q02878); assay: cross-linking mass spectrometry
# [3] = target: Large ribosomal subunit protein eL8 (UniProt P62424); assay: cross-linking mass spectrometry
# Nucleolar protein 16 = Nucleolar protein 16 (UniProt Q9Y3C1); assay: cross-linking mass spectrometry
# [4] = target: Large ribosomal subunit protein uL13 (UniProt P40429); assay: cross-linking mass spectrometry
# [5] = target: Large ribosomal subunit protein uL15 (UniProt P46776); assay: cross-linking mass spectrometry
# [6] = target: Large ribosomal subunit protein eL31 (UniProt P62899); assay: cross-link between two proteins; cross-linking mass spectrometry
# [7] = target: Large ribosomal subunit protein eL20 (UniProt Q02543); assay: as above
# [8] = target: Small ribosomal subunit protein uS4 (UniProt P46781); assay: cross-linking mass spectrometry
# [9] = target: Small ribosomal subunit protein uS9 (UniProt P62249); assay: cross-linking mass spectrometry
# [10] = target: Large ribosomal subunit protein eL19 (UniProt P84098); assay: cross-link between two proteins; cross-linking mass spectrometry
# [11] = target: Large ribosomal subunit protein eL36 (UniProt Q9Y3U8); assay: as above
# [12] = target: Large ribosomal subunit protein eL43 (UniProt P61513); assay: as above
# [13] = target: Small ribosomal subunit protein eS24 (UniProt P62847); assay: as above
# [14] = target: Small ribosomal subunit protein uS5 (UniProt P15880); assay: as above
# [15] = target: Small ribosomal subunit protein uS8 (UniProt P62244); assay: as above
substance,measurement,setting,value
"Small ribosomal subunit protein uS4, P46781",listed as a hit,[1],yes
"Histone H3.1, P68431",listed as a hit,Histone H2A type 2-B,yes
"Large ribosomal subunit protein uL30, P18124",listed as a hit,[2],yes
"Large ribosomal subunit protein eL13, P26373",listed as a hit,[3],yes
same,listed as a hit,Nucleolar protein 16,yes
"Large ribosomal subunit protein uL16, P27635",listed as a hit,[4],yes
same,listed as a hit,[5],yes
"Large ribosomal subunit protein uL3, P39023",listed as a hit,[4],yes
same,listed as a hit,[6],yes
"Large ribosomal subunit protein uL13, P40429",listed as a hit,[5],yes
same,listed as a hit,[7],yes
"Small ribosomal subunit protein uS3, P23396",listed as a hit,[8],yes
same,listed as a hit,[9],yes
"Large ribosomal subunit protein eL30, P62888",listed as a hit,[10],yes
"Large ribosomal subunit protein eL43, P61513",listed as a hit,[10],yes
"Large ribosomal subunit protein uL1, P62906",listed as a hit,[11],yes
"Large ribosomal subunit protein eL34, P49207",listed as a hit,[12],yes
"Small ribosomal subunit protein uS17, P62280",listed as a hit,[13],yes
"Small ribosomal subunit protein uS2, P08865",listed as a hit,[14],yes
"Small ribosomal subunit protein uS5, P15880",listed as a hit,[15],yes
